Measured values reported in PubChem BioAssay AID743327 (National Center for Advancing Translational Sciences (NCATS), 2014).
Calls of active or inactive are those of the source. A call without a number means that no potency is given here. Calls follow the shape of the full dose curve. *1 amine or outer side, *2 acyl side, *3 side chain or, on linkers, in order; H or OH if unused. Where a SMILES comes first, the peptide text is derived from it. Bridges are numbered along the chain shown (N, C = ends). Roman numbers before positions name the chains, in order. [ ]: non-standard residue; d: D form. Actinocin(9to1) = Cc1c2oc3c(C)ccc(C(=O)[*:1])c3nc-2c(C(=O)[*:2])c(N)c1=O; NMeV = CN[CH](C(=O)O)C(C)C; Orn = NCCC[C@H](N)C(=O)O; Sar = CNCC(=O)O

assay: qHTS profiling of Chloroquine Analogs as inhibitors of Plasmodium falciparum (HB3) proliferation; details: P. falciparum HB3 proliferation; series mostly up to 28.7 µM
Text: Plasmodium falciparum is a virulent malarial parasite that kills 1-2 million people worldwide each year. Transmitted by mosquitoes, the sporozoite form of the parasite enters the blood stream to infect hepatocytes, where they become merozoites that infect red blood cells (erythrocytes). Within erythrocytes, merozoites begin a […] cycle of growth and division, after which the parasite is released to infect new red blood cells. Gametocytes, which form within erythrocytes as well, circulate in the bloodstream and are ingested by the mosquito, thereby completing the life cycle. To profile malarial isolates for differential chemical responses and to identify inhibitors of malarial growth, an assay that measures P. falciparum growth and replication within erythrocytes was employed. This assay uses a DNA binding fluorescent dye (SYBR Green) to detect parasite DNA following cell lysis. Because mature erythrocytes lack DNA, only Plasmodium-derived DNA is detected.
The SYBR Green viability assay was adapted from a method described previously (Plouffe et al., 2008). For screening 3 ul culture medium was dispensed into 1536 well black clear bottom plates (Aurora Biotechnologies) using a Multidrop Combi (Thermo Fisher Scientific Inc.), 23 nL compounds in DMSO were added by a pin tool (Kalypsys), and 5 ul of erythrocytes infected with P. falciparum (0.3% parasitemia, 2.5% hematocrit final concentration) were added. The plates were incubated at 37 C in a humidified incubator in 5% CO2 for 72 h, and 2 ul lysis buffer (20 mM Tris HCl, 10 mM EDTA, 0.16% saponin, 1.6% triton X, 10X SYBR Green I supplied as 10,000X […] by Invitrogen) was added to each well. The plates were mixed for 25 sec with gentle shaking and incubated overnight at room temperature in the dark. The following morning, fluorescence intensity at 485(14) nm excitation and 535(25) nm emission wavelengths was measured on an EnVision (Perkin Elmer) plate reader. Plate reads were normalized relative to the control inhibitor (0.29 uM artemisinin) and vehicle (DMSO) wells present on each plate and then corrected by an algorithm using vehicle-only control plates at the beginning and end of the compound plate stack.

Row | Structure (SMILES) | Potency
1 | O=C(O)c1cn(C2CC2)c2cc(N3CCNCC3)c(F)cc2c1=O | inactive
2 | O=C(C[C@@H]1NCCC[C@@H]1O)Cn1cnc2ccccc2c1=O | inactive
3 | CCc1nc(N)nc(N)c1-c1ccc(Cl)cc1 | inactive
4 | COc1cc(C=CC(=O)CC(=O)C=Cc2ccc(O)c(OC)c2)ccc1O | inactive
5 | CN1CC[C@H](CN2c3ccccc3Sc3ccccc32)C1 | 10.6 µM (active)
6 | COC(=O)C1C2CC3c4[nH]c5cc(OC)ccc5c4CCN3CC2CC(OC(=O)c2cc(OC)c(OC)c(OC)c2)C1OC (stereo not given) | inactive
7 | Oc1cc(Cl)ccc1Oc1ccc(Cl)cc1Cl | 1.88 µM (active)
8 | COc1cc2c(Nc3ccc(NC(=O)c4ccccc4)cc3)ncnc2cc1OCCCN1CCOCC1 | inactive
9 | CCN(CC)CCCC(C)Nc1ccnc2cc(Cl)ccc12 (stereo not given) | inactive
10 | C[N+]1(C)CCC(=C(c2ccccc2)c2ccccc2)CC1 | inactive
11 | C[C@@H]1Cc2c([nH]c3cc(Cl)c(F)cc23)[C@]2(N1)C(=O)Nc1ccc(Cl)cc12 | inactive
12 | C[C@H](N)CN1CCc2ccc(Br)cc21 | 1.5 µM (active)
13 | O=CN(O)CCCP(=O)(O)O | 0.473 µM (active)
14 | CCCCN(CCCC)CCC(O)c1cc2c(Cl)cc(Cl)cc2c2cc(C(F)(F)F)ccc12 (stereo not given) | 0.0051 µM (active)
15 | Cc1cccc(C)c1OCC(=O)N[C@@H](Cc1ccccc1)[C@@H](O)C[C@H](Cc1ccccc1)NC(=O)[C@H](C(C)C)N1CCCNC1=O | inactive
16 | O=C1C(=O)c2ccccc2C(O)=C1C1CCC(c2ccc(Cl)cc2)CC1 (stereo not given) | 0.0005 µM (active)
17 | CNCCC(Oc1ccccc1OC)c1ccccc1 (stereo not given) | 3.35 µM (active)
18 | Cc1oncc1C(=O)Nc1ccc(C(F)(F)F)cc1 | inactive
19 | OB1OCc2cc(F)ccc21 | inactive
20 | NC(=NCc1ccccc1)NC(=O)c1nc(Cl)c(N)nc1N | inactive

Row | Structure (SMILES) | Potency
21 | Cc1cccc(C)c1OCC(N)C(C)C (stereo not given) | 18.8 µM (active)
22 | COCC(=O)O[C@]1(CCN(C)CCCc2nc3ccccc3[nH]2)CCc2cc(F)ccc2[C@@H]1C(C)C | 1.5 µM (active)
23 | C[C@H]1Cc2c([nH]c3cc(Cl)c(F)cc23)[C@@]2(N1)C(=O)Nc1ccc(Cl)cc12 | inactive
24 | COc1ncnc(NS(=O)(=O)c2ccc(N)cc2)c1OC | 1.5 µM (active)
25 | COc1cc2c(cc1C(F)(F)F)N(C(=O)Nc1cc(F)cc(-c3cccnc3)c1)CC2 | 3.35 µM (active)
26 | CCc1ccc(OCc2ccccc2C(=O)Nc2ccc3nc(C)cc(N)c3c2)cc1 | 1.19 µM (active)
27 | CC(C)(C)c1cc(O)c(CN)c(C(C)(C)C)c1 | 0.15 µM (active)
28 | C=CC(C)=C[C@@]1(C)SC(=O)C(C)=C1O | inactive
29 | CC(=O)N(O)CCCP(=O)(O)O | 0.266 µM (active)
30 | CC(C)C[C@@H]1NC(=O)[C@H](CCCN)NC(=O)[C@H](C(C)C)NC(=O)[C@@H]2CCCN2C(=O)[C@@H](Cc2ccccc2)NC(=O)[C@H](CC(C)C)NC(=O)[C@H](CCCN)NC(=O)[C@H](C(C)C)NC(=O)[C@@H]2CCCN2C(=O)[C@@H](Cc2ccccc2)NC1=O (cyclo(V[Orn]L[dF]PV[Orn]L[dF]P)) | inactive
31 | C[C@H]1[C@@H](CCC(=O)Nc2ccc(F)cc2)O[C@@H]2O[C@]3(C)CC[C@@H]4[C@H](C)CC[C@@H]1[C@@]24OO3 | 0.0067 µM (active)
32 | CC1=CC(=O)c2ccccc2C1=O | 2.37 µM (active)
33 | CCCCN(CCCC)CC(O)c1cc(Cl)cc2c1-c1ccc(Cl)cc1C2=Cc1ccc(Cl)cc1 (stereo not given) | inactive
34 | C=CCON=C(C[C@H]1O[C@@H]2O[C@]3(C)CC[C@@H]4[C@H](C)CC[C@@H]([C@H]1C)[C@@]24OO3)[C@H]1O[C@@H]2O[C@]3(C)CC[C@H]4[C@H](C)CC[C@@H]([C@@H]1C)[C@@]24OO3 | inactive
35 | C[C@@H]1CCC2[C@@H](C)[C@@H](O)O[C@@H]3O[C@@]4(C)CC[C@@H]1[C@@]23OO4 (stereo not given in full) | inactive
36 | Cc1c2oc3c(C)ccc(C(=O)NC4C(=O)NC(C(C)C)C(=O)N5CCCC5C(=O)N(C)CC(=O)N(C)C(C(C)C)C(=O)OC4C)c3nc-2c(C(=O)NC2C(=O)NC(C(C)C)C(=O)N3CCCC3C(=O)N(C)CC(=O)N(C)C(C(C)C)C(=O)OC2C)c(N)c1=O (stereo not given) (I: TVP[Sar][NMeV] / II: TVP[Sar][NMeV]; ester I:1-I:C, II:1-II:C; linker I:N-II:N via Actinocin(9to1); configuration not given here) | inactive
37 | CSc1cccc(NC(=O)CC[C@H]2O[C@@H]3O[C@]4(C)CC[C@H]5[C@H](C)CC[C@@H]([C@@H]2C)[C@@]35OO4)c1 | 0.0188 µM (active)
38 | CCCC[C@@H]1C[C@@H](C(=O)NC([C@H](C)Cl)[C@H]2O[C@H](S)[C@H](O)[C@@H](O)[C@@H]2O)N(C)C1 (stereo not given in full) | 0.0335 µM (active)
39 | CCCCCCCCCCOc1cc2c(=O)c(C(=O)OCC)c[nH]c2cc1OCC | inactive
40 | CO[C@H]1O[C@@H]2O[C@@]3(C)CC[C@@H]4[C@@H](C)CC[C@@H]([C@H]1C)[C@@]24OO3 | inactive
